{"source": "PubChem BioAssay (EPA / NIEHS)", "note": "Inconclusive results are not listed. Calls of active or inactive are those of the source. How the source made its calls: active means hit-call score of the fitted dose curve at least 0.9, where 1 is the maximum; inconclusive means response in the unintended direction; inactive means score below 0.9.", "data": [{"assay": "CCTE_Shafer_MEA_acute_AB: CCTE's Alamar Blue Assay for Cytotoxicity in the Neural Acute Assay, Shafer Lab (AID 2284069);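 further: active compounds lower the viability signal compared with DMSO wells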", "protocol": "CCTE_Shafer_MEA_acute assay is conducted using Axion Biosystems 48 well microelectrode array (MEA) plates and Maestro recording system. Each well of the MEA plate contains a grid of 16 microelectrodes embedded in the culture surface. Electrically active cells, such as neurons, can be cultured over the electrodes, and electrical activity in these cells can be recorded extracellularly. The spontaneous firing of neurons is captured from each electrode on a microsecond timescale providing both temporally and spatially precise data. […] The CCTE_Shafer_MEA_acute assay uses primary cultures of rat cortical neurons. As these cultures mature over time, neural networks develop functional activity and form cohesive networks in which electrical activity can be highly coordinated. Baseline 40-minute recordings are made on days post-plating 13 or 15, followed by a secondary 40-minute recording after chemical exposure.CCTE_Shafer_MEA_acute_AB is a component of the CCTE_Shafer_MEA_acute assay. It measures the resazurin reduction using fluorescence.Data from the assay component CCTE_Shafer_MEA_acute_AB was analyzed into 1 assay endpoint. This assay endpoint, CCTE_Shafer_MEA_acute_AB, was analyzed in the positive analysis fitting direction relative to DMSO as the negative control and baseline of activity. Using a type of viability reporter, loss-of-signal activity can be used to understand cell viability.\nMetabolic activity was determined using the CellTiter Blue (CTB) assay (Promega Cat. #8081), following the manufacturer's instructions with the following modifications. Following the removal of the 50 uL sample for the LDH assay, 450 uL of media was removed from each well and replaced with 200 uL of fresh media containing a 1:6 dilution of CTB reagent for the determination of metabolic activity. Fluorescence was measured in a Fluorostar Optima fluorimeter using an excitation wavelength of 544 nm and an emission wavelength of 590 nm.", "values": [{"smiles": "CCCCCCCCCCCCCCCS(=O)(=O)Oc1ccccc1", "outcome": "inactive"}, {"smiles": "NC(=O)N(O)[C@@H]1C=C[C@H](Oc2cccc(Oc3ccc(F)cc3)c2)C1", "outcome": "inactive"}, {"smiles": "CC(C)CCCCCCOC(=O)CCCCC(=O)OCCCCCCC(C)C", "outcome": "inactive"}, {"smiles": "CC(=O)NC1(c2cccc(F)c2)CCN(CC[C@@]2(c3ccc(Cl)c(Cl)c3)CN(c3ccccc3)C(=O)CO2)CC1", "outcome": "inactive"}, {"smiles": "CCc1ccc(CCOc2ccc(CC3SC(=O)NC3=O)cc2)nc1", "note": "(configuration not stated)", "outcome": "inactive"}, {"smiles": "Oc1cc2ccccc2c2ccccc12", "AC50": "8 µM (active)"}, {"smiles": "Cc1cc(CCN2CCN(c3nsc4ccccc34)CC2)cc2c1NC(=O)CC2(C)C", "outcome": "inactive"}, {"smiles": "CC(C)(C)c1cc(C(C)(C)C)c(O)c(C(C)(C)C)c1", "outcome": "inactive"}, {"smiles": "CC#C[C@]1(O)CC[C@H]2[C@@H]3CCC4=CC(=O)CCC4=C3[C@@H](c3ccc(N(C)C)cc3)C[C@@]21C", "outcome": "inactive"}, {"smiles": "CN1CCC[C@H]1c1cccnc1", "outcome": "inactive"}, {"smiles": "OCCC(F)(F)C(F)(F)C(F)(F)C(F)(F)C(F)(F)C(F)(F)C(F)(F)C(F)(F)F", "outcome": "inactive"}, {"smiles": "OC1CCC(C2CCCCC2)CC1", "note": "(configuration not stated)", "outcome": "inactive"}, {"smiles": "CCC(=C(c1ccc(O)cc1)c1ccc(OCCN(C)C)cc1)c1ccccc1", "outcome": "inactive"}, {"smiles": "CN1CCN(c2ccccc2/C=C2\\SCCN(c3ccc(Cl)c(Cl)c3)C2=O)CC1", "outcome": "inactive"}, {"smiles": "CCCCCCCCCCCCc1ccccc1S(=O)(=O)O", "outcome": "inactive"}, {"smiles": "CN(C)C=O", "outcome": "inactive"}, {"smiles": "O=C(O)c1ccccc1C(c1ccc(O)cc1)c1ccc(O)cc1", "outcome": "inactive"}]}]}
